ChEMBL document CHEMBL1157539, “Thousands of chemical starting points for antimalarial lead identification” (Nature, 2010)

Columns and labels:
Format in all cases: functional
Plasmodium falciparum [1] = assay: GSK_TCMDC: Inhibition of Plasmodium falciparum 3D7 in whole red blood cells, using parasite LDH activity as an index of growth. Test compounds present at 2uM
Plasmodium falciparum [2] = assay: GSK_TCMDC: Inhibition of Plasmodium falciparum Dd2 in whole red blood cells, using parasite LDH activity as an index of growth. Test compounds present at 2uM
HepG2 = assay: GSK_TCMDC: Percent inhibition of human HepG2 cell line. Test compounds present at 10uM.

Compound | Inhibition (Plasmodium falciparum [1]) [%] | Inhibition (Plasmodium falciparum [2]) [%] | Inhibition (HepG2) [%]
Nc1ccc(-c2ccc(NC(=O)Nc3ccccc3)cc2)cn1 | 91 | 93 | 0
COc1ccccc1CCNc1nc(C)cc(NCCC(=O)NCCOc2ccccc2)n1.O=C(O)C(F)(F)F | 85 | 14 | 11
Cc1ccc(NS(=O)(=O)c2ccc(C(C)N3CCC(N4CCCCC4)CC3)cc2)cc1C (stereo not drawn) | 97 | 82 | 66
CN1CC[C@@H](Oc2cc(Nc3nc(-c4ccc(C#N)cc4)cs3)ccc2Cl)C1.Cl | 99 | 24 | 12
CN1CCN(C(C(=O)NCc2cc(Cl)cc(Cl)c2)c2ccccc2-c2ccsc2)CC1 (stereo not drawn) | 95 | 80 | 11
Cc1ccc(S(=O)(=O)N(CCCNCc2cccc(O)c2)c2ccccc2)cc1 | 95 | 94 | 6
COc1ccc2nccc([C@@H](O)CN3CCC(NCc4nc5ccccc5s4)CC3)c2c1.O=C(O)C(=O)O | 93 | 5 | 8
CC(=O)Nc1cccc(C(=O)Nc2cccc(-c3ccc(-c4nc5cccc(C)c5[nH]4)s3)c2)c1 | 99 | 26 | 75
c1cncc(-c2cc(N3CCCCC3)nc(-c3ccncc3)n2)c1 | 99 | 46 | 18
COc1cccc2c(Nc3ccccc3C)nc(Nc3ccccc3C)nc12 | 95 | 36 | 9
Cc1cc(-c2ccc(NC(=O)N3CCc4cc(Br)c(N5CCN(C)CC5)cc43)cc2)cc(C)n1 | 92 | 4 | 29
